LASV entry inh = inhibitors of Lassa virus binding or cell entry | Lassa virus pseudotype entry inhibition, cell reporter | Potency, µM (titrated, usually from 37.9 µM), usual class: inhibitors | actives 1.2% (n = 300,000); calls by dose curve; tested in HEK293 cells; further: nearly all actives have a fitted effect of over 50% in size
HCV inhibitor = blocks hepatitis C virus | Huh7.5.1 HCVcc-Cre infection, luciferase reporter, 44 h | AID 651820 | actives 3.4% (n = 340,000) | Potency, µM (titrated, usually from 41.8 µM), most hits filed as inhibitors; active means well fitted inhibition curve with a large enough effect; inconclusive means small, poorly fitted or top-dose-only effect, or another doubt; inactive means no such curve, though single readings can be large or run the other way
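Cells seeded at 1,000/well and cultured 4 h, then compounds added followed by HCVcc-Cre virus (~0.5 moi). After 44 h further culture, luciferase substrate was added, plates held 15 min at room temperature, and luminescence read for 15 sec.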
MARV entry inh = blocks Marburg virus binding to or entry into cells; Marburg virus pseudotyped entry inhibition, cell reporter; AID 540276; Potency, µM (titrated, usually from 37.8 µM), actives largely listed as inhibitors; actives 1.8% (n = 300,000); calls by dose curve; tested in HEK293 cells
Vaccinia mCherry = vaccinia inhibition (mCherry reporter); AID 720579; Potency, µM (top dose mostly 36.5 µM), usual class: inhibitors; actives 0.63% (n = 310,000); Vaccinia virus mCherry reporter infection, fluorescence; calls by dose curve; tested in A549 cells; further: nearly all actives have a fitted effect of over 35% in size
Vaccinia Venus = vaccinia inhibition (Venus reporter); Vaccinia virus Venus reporter expression, fluorescence; Potency, µM (series often up to 36.5 µM), hits mostly inhibitors; actives 0.46% (n = 330,000); calls by dose curve; tested in A549 cells; further: nearly all actives have a fitted effect of over 30% in size
Large screens that a line does not name were inactive. In the library only some 4.6% were active in any assay of this set; here they are far more common.

CCN(CC)CCCN(Cc1cc2ccc(C)c(C)c2[nH]c1=O)C(=O)NC1CCCCC1	HCV inhibitor 5.6µM, MARV entry inh inconclusive (no result: Vaccinia mCherry, Vaccinia Venus)
O=S(=O)(c1ccc(Br)cc1)c1nc(-c2cccs2)oc1SCc1ccc(F)cc1	none (no result: HCV inhibitor)
O=C(Nc1ccc(N2CCCC2)c(Cl)c1)c1ccc([N+](=O)[O-])o1	LASV entry inh inconclusive, HCV inhibitor inconclusive, MARV entry inh 8.91µM, Vaccinia mCherry 15.8µM, Vaccinia Venus 14.1µM
CCN(CC)c1cc(C)c2cc(NC(=O)c3ccccc3F)ccc2n1	HCV inhibitor 10µM (no result: LASV entry inh, Vaccinia mCherry, Vaccinia Venus)
CC(C)NC[C@H](O)COc1cccc2ccccc12	HCV inhibitor inconclusive, MARV entry inh 14.6µM
CNC(=O)c1nnsc1S(=O)(=O)c1ccc(Cl)cc1	LASV entry inh inconclusive, HCV inhibitor inconclusive, MARV entry inh 2.8µM, Vaccinia mCherry inconclusive, Vaccinia Venus inconclusive
Cc1ccc(C)n1Cc1ccc(C(=O)O)cc1	MARV entry inh 9.2µM (no result: Vaccinia mCherry, Vaccinia Venus)
Cc1cc(C(=O)NC2CCCc3c2cnn3-c2ccc(C(C)(C)C)cc2)n[nH]1 (centres undefined)	HCV inhibitor 11µM (no result: LASV entry inh, MARV entry inh, Vaccinia mCherry, Vaccinia Venus)
COc1ccc(CN2C[C@H](Sc3nc4ccccc4[nH]3)C[C@H]2C(=O)N2CCCN(C)CC2)cc1C	none (no result: LASV entry inh, HCV inhibitor, MARV entry inh)
CCc1ccc(S(=O)(=O)NCc2nc(N3CCCC3)c3cccc(C)c3n2)cc1	none (no result: LASV entry inh, HCV inhibitor, MARV entry inh)
O=C(Nc1cccc([N+](=O)[O-])c1)c1ccc([N+](=O)[O-])o1	Vaccinia Venus inconclusive (no result: LASV entry inh, HCV inhibitor, MARV entry inh)
O=C(Nc1ccc(N2CCCC2)c(Cl)c1)c1ccco1	LASV entry inh 11.6µM, HCV inhibitor inconclusive, MARV entry inh inconclusive
O=C(COc1ccc(Cl)cc1)Nc1nc(-c2ccncc2)cs1	none
CCOc1cccc2sc(=NC(=O)CCS(=O)(=O)c3ccccc3)n(CC)c12	HCV inhibitor 11µM (no result: LASV entry inh, MARV entry inh, Vaccinia mCherry, Vaccinia Venus)
COc1cc(NC(=O)COc2ccccc2Cl)ccc1NC(=O)c1cccs1	LASV entry inh inconclusive, HCV inhibitor 1.1µM, MARV entry inh inconclusive
O=C1C(Nc2cccc(O)c2)=C(N2CCCCC2)C(=O)c2ccccc21	MARV entry inh inconclusive
COc1ccc(Nc2nc(NCc3ccco3)nc(N3CCOCC3)n2)cc1	HCV inhibitor inconclusive, MARV entry inh 2.8µM
CCS(=O)(=O)N1CCc2cc(C(=O)NC(C)c3ccccc3)ccc21 (centres undefined)	none (no result: HCV inhibitor)
CCNS(=O)(=O)c1ccc(CCC(=O)Nc2ccccc2)cc1	none
CCC(Sc1nnc2c3ccccc3n(CC)c2n1)C(=O)Nc1ccc(NC(C)=O)cc1 (centres undefined)	MARV entry inh 3.5µM (no result: HCV inhibitor)
CSc1cccc(NC(=S)N(CCCN2CCCC2)Cc2cccn2Cc2ccc(Cl)cc2)c1	LASV entry inh 2.82µM, HCV inhibitor inconclusive, MARV entry inh 6.31µM, Vaccinia mCherry inconclusive, Vaccinia Venus inconclusive
COc1ccc(/C=N/N=C/c2ccc(OC)c(OC)c2)cc1OC	none (no result: Vaccinia mCherry, Vaccinia Venus)
COc1cc(/C=C2/C(=O)NN(c3ccc(C)c(Cl)c3)C2=O)cc([N+](=O)[O-])c1O	none (no result: LASV entry inh, MARV entry inh, Vaccinia mCherry, Vaccinia Venus)
Cc1ccc(NC(=O)N(Cc2cccs2)Cc2cc3cc4c(cc3[nH]c2=O)OCO4)cc1	none (no result: Vaccinia mCherry, Vaccinia Venus)
Cc1ccc(OCCOC(=O)c2cccc(S(=O)(=O)N3CC(C)OC(C)C3)c2)cc1 (centres undefined)	HCV inhibitor 11µM (no result: LASV entry inh, MARV entry inh, Vaccinia mCherry, Vaccinia Venus)
Cc1cc2[nH]c3c4ccccc4nc(C)c3c2cc1C	HCV inhibitor 13µM (no result: LASV entry inh, MARV entry inh, Vaccinia mCherry, Vaccinia Venus)
CCc1nc(SCC(=O)c2ccc3c(c2)OCCO3)c2ccccc2n1	LASV entry inh inconclusive, HCV inhibitor 8.9µM (no result: Vaccinia mCherry, Vaccinia Venus)
COc1ccc(-c2nc(CSc3nnc(C)n4c3cc3sccc34)c(C)o2)cc1	none (no result: HCV inhibitor, MARV entry inh)
O=[N+]([O-])c1ccc(CN2CCCCCC2)cc1	LASV entry inh inconclusive
COc1ccc2c(Sc3ccc(Cl)cc3)c(C(=O)N3CCCCC3)[nH]c2c1	MARV entry inh inconclusive (no result: HCV inhibitor)
CCOC(=O)c1noc2ncn(CC(=O)Nc3cccc(C(F)(F)F)c3)c(=O)c12	none (no result: HCV inhibitor, MARV entry inh)
Cc1nn(-c2ccccc2)c(Cl)c1C(=O)NC1CCCCC1	none

Source: PubChem BioAssay (National Center for Advancing Translational Sciences (NCATS))
